{"source": "PubChem BioAssay (NCI)", "note": "Several values for one entry are separate records, joined by “and”; a condition that tells them apart may be missing. Identical values can stand only once. This is part of a sample that, as a whole, favours compounds with a hit. Of some 79,000 tested, about 15% had one in any assay. Values without a mark were called inactive. Activity calls are given as the source filed them. Cut-off read from the data, not from the text of the source: active = growth inhibition above about 70%; inactive = the rest.", "data": [{"assay": "NCI Yeast Anticancer Drug Screen. Data for the bub3 strain (AID 167)", "settings": "S. cerevisiae bub3 mutant strain, at 50.0 µM, hits give high values", "in_short": "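Screening used yeast with an engineered genetic alteration affecting cell cycle control. Compound-exposed cultures were compared with vehicle cultures, and reduced growth was taken as inhibition.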", "values": [{"smiles": "O=C1NC(=O)C(c2ccsc2)C(=O)N1", "growth inhibition": "7.5%"}, {"smiles": "[NH-]C(CO)C(=O)O.[NH-]C(CO)C(=O)O.[Pd+2]", "note": "(stereo not given)", "growth inhibition": "-5.95%"}, {"smiles": "CCc1ccc(OP(=O)(Oc2cc(C)cc(C)c2)Oc2cc(C)cc(C)c2)cc1", "growth inhibition": "1.55%"}, {"smiles": "Cc1cccc(C)c1OCC1=NCCN1", "growth inhibition": "5.5%"}, {"smiles": "ClCCN(CCCl)c1ccc(CCN2CCOCC2)cc1", "growth inhibition": "-0.1%"}, {"smiles": "Cn1c(O)c(C=N)c(=O)n(C)c1=O", "growth inhibition": "0.8%"}, {"smiles": "CC(C(O)c1cccnc1)[N+](=O)[O-]", "note": "(stereo not given)", "growth inhibition": "3.95%"}, {"smiles": "CN1CCC2=C(c3ccccc3)c3ccccc3C2C1", "note": "(stereo not given)", "growth inhibition": "3.8%"}, {"smiles": "Cc1nn[n-]n1.N.N.N.N.N.[Cl-].[Co+3]", "growth inhibition": "9.6%"}, {"smiles": "C/C(=C\\COc1ccc2ccc(=O)oc2c1)C1=CC(=O)C(C)(C)O1", "growth inhibition": "-14.8%"}, {"smiles": "CN(Cc1cnc2nc(N)nc(N)c2n1)c1ccc(C(=O)NC(CCC(=O)NC(CC(P(=O)(O)O)P(=O)(O)O)C(=O)O)C(=O)O)cc1", "note": "(stereo not given)", "growth inhibition": "5.75%"}, {"smiles": "Cc1ccc(N)c(N)c1", "growth inhibition": "7.75% and -7.95%"}, {"smiles": "COc1ccc2ccc3oc([N+](=O)[O-])cc3c2c1", "growth inhibition": "-36%"}, {"smiles": "NCCN.NCCN.[Cl-].[O]=[Re]=[O]", "growth inhibition": "-22.4%"}, {"smiles": "CC(=O)O", "growth inhibition": "1.45%"}, {"smiles": "CCCC1(CCS)C(=O)NC(=O)NC1=O", "growth inhibition": "2.3%"}, {"smiles": "Cc1cc(N(CCCl)CCCl)ccc1C=N/C(C#N)=C(\\N)C#N", "growth inhibition": "-1.9%"}, {"smiles": "O=C1CCP(c2ccccc2)(c2ccccc2)(c2ccccc2)O1", "growth inhibition": "14.3%"}, {"smiles": "CO[C@H]1Nc2c(ccc(C)c2O)C(=O)N2C=C(/C=C/C(N)=O)C[C@@H]12", "growth inhibition": "90.3% (active)"}, {"smiles": "CC12CCC3C(=CC=C4CC(O)CCC43C)C1CCC2=O", "note": "(stereo not given)", "growth inhibition": "22.9% and -11.6%"}, {"smiles": "Fc1ccc(C2(N3CCC4(CC3)OCCO4)CCCCC2)cc1", "growth inhibition": "0.1%"}, {"smiles": "CC1CCCN(C(c2ccccc2)C(O)c2ccccc2)C1", "note": "(stereo not given)", "growth inhibition": "46.5%"}, {"smiles": "COc1cc[c]([Pb]([c]2ccc(Cl)cc2)([c]2ccc(Cl)cc2)[c]2ccc(OC)cc2)cc1", "growth inhibition": "-4.25%"}, {"smiles": "CCN(CCCl)c1cccc(NC(=O)c2ccc(C(=O)Nc3cccc(CN(C)C)c3)cc2)c1", "growth inhibition": "-14.4%"}, {"smiles": "N.N.N.N.[Co+3].[O-][Cl+3]([O-])([O-])[O-].[OH3+].[OH3+]", "growth inhibition": "-6%"}, {"smiles": "N#C[C@H](OC1OC(COC2OC(CO)C(O)C(O)C2O)C(O)C(O)C1O)c1ccccc1", "note": "(stereo not given in full)", "growth inhibition": "-29.1%"}, {"smiles": "CN1c2ccccc2NP1(=S)c1ccccc1", "note": "(stereo not given)", "growth inhibition": "55.9%"}, {"smiles": "C[n+]1ccccc1-c1ccc[n+](CCCC[n+]2cccc(-c3cccc[n+]3C)c2)c1", "growth inhibition": "-8.65%"}, {"smiles": "O=P(O)(OCCc1ccccc1)Oc1ccccc1O", "growth inhibition": "-10.7%"}, {"smiles": "COc1cc([C@@H]2c3cc(O)c(OC)cc3C[C@H]3C(=O)OC[C@@H]23)ccc1O", "growth inhibition": "25.3%"}, {"smiles": "c1ccc2c(c1)ccc1[s+]cccc12", "growth inhibition": "16.1%"}, {"smiles": "CC1CC2CCC1(CO)CN2", "note": "(stereo not given)", "growth inhibition": "0.85%"}, {"smiles": "CN(C)c1c2c(=O)n(C)c(=O)n(C)c2nc2cccc[n+]12", "growth inhibition": "5.95%"}, {"smiles": "CC(C)N(C#N)C(C)C", "growth inhibition": "0.25%"}, {"smiles": "C1CC[N-]CC1.CC(=N\\O)/C(C)=N/O.CC(=N\\O)/C(C)=N/O.C[CH-]C(C)O.[Co+2]", "growth inhibition": "-13.1%"}, {"smiles": "OC1(CN2CCCCC2)N=C(c2ccccc2)c2ccsc2-n2cccc21", "note": "(stereo not given)", "growth inhibition": "-11.5%"}, {"smiles": "NCCN.NCCN.O=C([O-])CCl.O=C([O-])CCl.[Co+3].[O-][Cl+3]([O-])([O-])[O-]", "growth inhibition": "-18.5%"}, {"smiles": "CN(C)P(=S)(N(C)C)N1CCOCC1", "growth inhibition": "-28.3%"}, {"smiles": "CC(=N\\O)/C(C)=N/O.CC(=N\\O)/C(C)=N/O.[Ni]", "growth inhibition": "5.4%"}, {"smiles": "COP(=O)(O)NC(C)=O", "growth inhibition": "9.45%"}]}, {"assay": "NCI Yeast Anticancer Drug Screen. Data for the mlh1 rad18 strain (AID 175)", "settings": "S. cerevisiae mlh1 rad18 strain growth inhibition; at 50.0 µM; hits give high values", "in_short": "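Test agents were incubated with a yeast strain of defined genotype (DNA damage repair defect). Inhibition of growth was derived by comparison with vehicle-exposed cultures.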", "values": [{"smiles": "O=C1NC(=O)C(c2ccsc2)C(=O)N1", "growth inhibition": "1.45%"}, {"smiles": "[NH-]C(CO)C(=O)O.[NH-]C(CO)C(=O)O.[Pd+2]", "note": "(stereo not given)", "growth inhibition": "15.9%"}, {"smiles": "CCc1ccc(OP(=O)(Oc2cc(C)cc(C)c2)Oc2cc(C)cc(C)c2)cc1", "growth inhibition": "-15.9%"}, {"smiles": "Cc1cccc(C)c1OCC1=NCCN1", "growth inhibition": "-13.1%"}, {"smiles": "ClCCN(CCCl)c1ccc(CCN2CCOCC2)cc1", "growth inhibition": "9.3%"}, {"smiles": "Cn1c(O)c(C=N)c(=O)n(C)c1=O", "growth inhibition": "4.7%"}, {"smiles": "CC(C(O)c1cccnc1)[N+](=O)[O-]", "note": "(stereo not given)", "growth inhibition": "-17.4%"}, {"smiles": "CN1CCC2=C(c3ccccc3)c3ccccc3C2C1", "note": "(stereo not given)", "growth inhibition": "3.55%"}, {"smiles": "Cc1nn[n-]n1.N.N.N.N.N.[Cl-].[Co+3]", "growth inhibition": "13.1%"}, {"smiles": "C/C(=C\\COc1ccc2ccc(=O)oc2c1)C1=CC(=O)C(C)(C)O1", "growth inhibition": "12.2%"}, {"smiles": "CN(Cc1cnc2nc(N)nc(N)c2n1)c1ccc(C(=O)NC(CCC(=O)NC(CC(P(=O)(O)O)P(=O)(O)O)C(=O)O)C(=O)O)cc1", "note": "(stereo not given)", "growth inhibition": "-21.9%"}, {"smiles": "Cc1ccc(N)c(N)c1", "growth inhibition": "19% and 7.5%"}, {"smiles": "COc1ccc2ccc3oc([N+](=O)[O-])cc3c2c1", "growth inhibition": "-36%"}, {"smiles": "NCCN.NCCN.[Cl-].[O]=[Re]=[O]", "growth inhibition": "-0.6%"}, {"smiles": "CC(=O)O", "growth inhibition": "0.55%"}, {"smiles": "CCCC1(CCS)C(=O)NC(=O)NC1=O", "growth inhibition": "9.15%"}, {"smiles": "Cc1cc(N(CCCl)CCCl)ccc1C=N/C(C#N)=C(\\N)C#N", "growth inhibition": "-4.85%"}, {"smiles": "O=C1CCP(c2ccccc2)(c2ccccc2)(c2ccccc2)O1", "growth inhibition": "7%"}, {"smiles": "CO[C@H]1Nc2c(ccc(C)c2O)C(=O)N2C=C(/C=C/C(N)=O)C[C@@H]12", "growth inhibition": "87.3% (active)"}, {"smiles": "CC12CCC3C(=CC=C4CC(O)CCC43C)C1CCC2=O", "note": "(stereo not given)", "growth inhibition": "23.1% and 16.1%"}, {"smiles": "Fc1ccc(C2(N3CCC4(CC3)OCCO4)CCCCC2)cc1", "growth inhibition": "5.6%"}, {"smiles": "CC1CCCN(C(c2ccccc2)C(O)c2ccccc2)C1", "note": "(stereo not given)", "growth inhibition": "7.6%"}, {"smiles": "COc1cc[c]([Pb]([c]2ccc(Cl)cc2)([c]2ccc(Cl)cc2)[c]2ccc(OC)cc2)cc1", "growth inhibition": "16.2%"}, {"smiles": "CCN(CCCl)c1cccc(NC(=O)c2ccc(C(=O)Nc3cccc(CN(C)C)c3)cc2)c1", "growth inhibition": "26.3%"}, {"smiles": "N.N.N.N.[Co+3].[O-][Cl+3]([O-])([O-])[O-].[OH3+].[OH3+]", "growth inhibition": "-13.6%"}, {"smiles": "N#C[C@H](OC1OC(COC2OC(CO)C(O)C(O)C2O)C(O)C(O)C1O)c1ccccc1", "note": "(stereo not given in full)", "growth inhibition": "-28.1%"}, {"smiles": "CN1c2ccccc2NP1(=S)c1ccccc1", "note": "(stereo not given)", "growth inhibition": "83.2% (active)"}, {"smiles": "C[n+]1ccccc1-c1ccc[n+](CCCC[n+]2cccc(-c3cccc[n+]3C)c2)c1", "growth inhibition": "20%"}, {"smiles": "O=P(O)(OCCc1ccccc1)Oc1ccccc1O", "growth inhibition": "13.6%"}, {"smiles": "COc1cc([C@@H]2c3cc(O)c(OC)cc3C[C@H]3C(=O)OC[C@@H]23)ccc1O", "growth inhibition": "-1.6%"}, {"smiles": "c1ccc2c(c1)ccc1[s+]cccc12", "growth inhibition": "76% (active)"}, {"smiles": "CC1CC2CCC1(CO)CN2", "note": "(stereo not given)", "growth inhibition": "3.9%"}, {"smiles": "CN(C)c1c2c(=O)n(C)c(=O)n(C)c2nc2cccc[n+]12", "growth inhibition": "11.6%"}, {"smiles": "CC(C)N(C#N)C(C)C", "growth inhibition": "6.25%"}, {"smiles": "C1CC[N-]CC1.CC(=N\\O)/C(C)=N/O.CC(=N\\O)/C(C)=N/O.C[CH-]C(C)O.[Co+2]", "growth inhibition": "39.9%"}, {"smiles": "OC1(CN2CCCCC2)N=C(c2ccccc2)c2ccsc2-n2cccc21", "note": "(stereo not given)", "growth inhibition": "-3%"}, {"smiles": "NCCN.NCCN.O=C([O-])CCl.O=C([O-])CCl.[Co+3].[O-][Cl+3]([O-])([O-])[O-]", "growth inhibition": "-9%"}, {"smiles": "CN(C)P(=S)(N(C)C)N1CCOCC1", "growth inhibition": "-9%"}, {"smiles": "CC(=N\\O)/C(C)=N/O.CC(=N\\O)/C(C)=N/O.[Ni]", "growth inhibition": "-10.9%"}, {"smiles": "COP(=O)(O)NC(C)=O", "growth inhibition": "-8.4%"}]}]}
